Compound activity (PubChem)
Shown is part of a subset that was picked to be rich in hits.
RGS4 inh – human RGS4 inhibition; Transcreener GDP fluorescence polarization, RGS4-accelerated GTP hydrolysis; Potency, µM (doses to about 114 µM), most hits filed as inhibitors; P49798; 390,000 compounds, 0.039% hits; further: nearly all actives have a fitted effect of over 75% in size
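MLSMR compounds (23 nl, pin-transferred) preincubated 10 min at room temperature with a 500nM (2x) first reagent, then RGS4 at 900nM (2x) plus Transcreener GDP mix added; fluorescence polarization (620/688 nm) read before and after 90 min at 30 °C.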
mIDH1 inhibitor – inhibitors of human mutant IDH1 R132H. 390,000 compounds, 0.093% hits. O75874. AID 602179. IDH1-R132H enzyme, NADPH consumption, diaphorase/resazurin fluorescence. Potency, µM (series often up to 76.6 µM), usual class: inhibitors; further: nearly all actives have a fitted effect of over 65% in size
Target sequence (O75874 whole entry R132H, stated change not applied): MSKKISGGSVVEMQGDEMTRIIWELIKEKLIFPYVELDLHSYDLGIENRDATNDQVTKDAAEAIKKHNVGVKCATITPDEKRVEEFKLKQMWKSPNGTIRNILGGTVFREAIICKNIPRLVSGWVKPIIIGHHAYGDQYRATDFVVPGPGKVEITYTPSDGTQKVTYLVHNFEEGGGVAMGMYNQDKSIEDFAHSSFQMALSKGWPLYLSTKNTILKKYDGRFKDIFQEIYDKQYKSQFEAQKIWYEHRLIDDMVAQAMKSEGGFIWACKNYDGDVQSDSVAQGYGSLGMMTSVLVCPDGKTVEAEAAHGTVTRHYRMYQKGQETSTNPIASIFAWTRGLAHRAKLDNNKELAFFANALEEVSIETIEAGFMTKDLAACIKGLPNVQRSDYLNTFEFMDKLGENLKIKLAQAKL
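IDH1-R132H (0.5 ug/mL dispensed) in pH 7.5 Tris buffer was preincubated 30 min with compound, then given a substrate mix of 0.016 mM NADPH and 2 mM alpha-KG for 80 min at room temperature; remaining NADPH was read by diaphorase/resazurin fluorescence.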
Mito fusion act – inhibitors of mitochondrial division or activators of mitochondrial fusion; S. cerevisiae fusion-defective mutant growth rescue, CellTiterGlo 48 h; Potency, µM (highest dose often 46.1 µM), usual class: activators; 320,000 compounds, 0.23% hits; further: nearly all actives have a fitted effect of over 45% in size
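Growth-rescue viability read-out: after 48 h at the non-permissive 37C in glycerol/ethanol YPEG, yeast mitochondrial fusion mutants are measured by CellTiterGlo luminescence; compounds (23 nl pinned per well) restoring growth score as division inhibitors or fusion activators.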
ClpP mod – qHTS Assay for Activators of ClpP; ATP-dependent Clp protease proteolytic subunit (Bacillus subtilis (strain 168)), P80244; purified B. subtilis ClpP, FRET peptide cleavage, 20 min; Potency, µM (titrated, usually from 57.5 µM); 340,000 compounds, 1.9% hits; active means well fitted falling curve with a large enough effect; inconclusive means small, poorly fitted or top-dose-only effect; inactive means no such curve, though single readings can be large or run the other way; further: the source files actives as falling curves though it sought activators and does not explain the sign; nearly all actives have a fitted effect of over 65% in size
Target sequence (P80244 whole entry, looked up): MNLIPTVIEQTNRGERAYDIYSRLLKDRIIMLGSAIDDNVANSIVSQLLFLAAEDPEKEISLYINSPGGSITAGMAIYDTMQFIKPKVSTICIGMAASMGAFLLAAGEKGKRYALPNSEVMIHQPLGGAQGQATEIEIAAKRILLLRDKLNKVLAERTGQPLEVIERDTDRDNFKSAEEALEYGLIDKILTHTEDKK
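Buffer: 100 mM Tris/HCl pH8, 100 mM KCl, 0.05% low protease BSA, 2.5% glycerol, 0.01% Tween-20. ClpP 10 microg/mL final; 20 min RT; delta FRET normalized to ADEP and DMSO controls.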
LDHA inh – blocks human lactate dehydrogenase A | P00338 | purified LDHA, NADH/diaphorase-resazurin fluorescence; stronger effect = lower value | activity change, % (values are at about 110 or 230 µM) | 480,000 compounds, 0.15% hits | AID 1347041; in the data active means activity change below about -30%; inconclusive means mostly about -25% to -30%
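Remaining NADH was detected by diaphorase (0.133 mg/mL) converting 37 µM resazurin to fluorescent resorufin, read at 0 and 20 minutes. The preceding 5-minute room-temperature reaction used 2 nM LDHA, 0.2 mM sodium pyruvate and 0.06 mM NADH at pH 7.4.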
S-ASM inh – blocks human secretory acid sphingomyelinase; P17405; placental ASM, HMU-PC fluorogenic substrate, 60 min; Potency, µM (top dose mostly 57.5 µM), most hits filed as inhibitors; 340,000 compounds, 0.006% hits; AID 504937
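Human placenta-derived ASM enzyme was preincubated with compound for 10 minutes at room temperature, then given fluorogenic substrate HMU-PC0 (9 uM final) for 60 minutes at 37 °C; a pH 10 stop preceded fluorescence reading at Ex 386/Em 447 nm.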
A number is an active result; n = inactive; u = inconclusive; x = not tested or not shown; ! = not active in a repeat; [ ] = remark or other dose. Unless noted, the call rests on the fitted dose curve; in most records, active means well fitted curve in the direction sought with a large enough effect; inconclusive means small, poorly fitted or top-dose-only effect, or another doubt; inactive means no such curve, though single readings can be large; an effect the other way counts as inactive or inconclusive.

SMILES	RGS4 inh	mIDH1 inhibitor	Mito fusion act	ClpP mod	LDHA inh	S-ASM inh
COc1cc(CN2CCN(CCc3ccccc3)C(CCO)C2)cc(OC)c1 (stereo not given)	n	n	n	32µM	n	n
COc1ccccc1N1CCN(CCNC(=O)Nc2cccc(C)c2C)CC1	n	n	n	32µM	n	n
C[N+](C)(C)CCN(Cc1ccc(Cl)cc1)c1ccccn1	n	n	n	25.1µM	u	n
COCCNc1ncnc2c1cnn2-c1ccc(Cl)cc1	n	n	n	22.4µM	n	n
COc1ccc2nc(/C=N/NC(=O)[C@H](CCSC)NC(=O)OC(C)(C)C)ccc2c1	n	n	n	8.9µM	n	n
CCOc1ccccc1NC(=O)CCc1c[nH]c2ccccc12	x	x	x	x	n	x
O=C(c1cn(-c2ccccc2)nc1-c1ccc(Br)cc1)N1CCOCC1	n	n	11µM	n	n	n
CCC(=O)Nc1ccc2oc(-c3cc(F)c(F)cc3Cl)nc2c1	x	x	x	x	n	x
Cc1ccc(C(=O)COC(=O)Cn2cnc3c2c(=O)n(C)c(=O)n3C)c(C)c1	x	x	x	x	n	x
CC(=O)NCCn1ccc2ccccc21	n	n	n	28.2µM	n	n
COc1cccc(C2CC(=O)Nc3c2c(C)nn3-c2nncc(-c3ccc(C)cc3)n2)c1OC (stereo not given)	x	x	x	x	n	x
CCc1ccc2c(c1)C(C)=CC(C)(C)N2	n	n	n	32µM	n	n
CCCNC(=O)c1ccc2nc(-c3ccccc3)c(-c3ccccc3)nc2c1	n[11.4 µM]	n	n	28.2µM	n	n
CCOC(=O)c1nn(-c2ccc(Cl)cc2)c2nc(-c3ccc(C)cc3)c(C#N)c(=O)n12	n	n	n	25µM	n	n
Cc1ccc2nc(-c3ccc(NC(=O)C(C)N4C(=O)c5ccccc5C4=O)cc3)sc2c1 (stereo not given)	n	n	n	25µM	n	n
CCOC(=O)C1CCN(C(=O)Cn2nc(C)n3c(cc4c(OC)cccc43)c2=O)CC1	n	n	x	2.82µM	n	x
NC(=S)N/N=C/c1ccc(C2C=CCC2)s1 (stereo not given)	x	x	x	x	n	x
Cc1ccc(S(=O)(=O)c2nnn3c2nc(NCc2ccccc2)c2sccc23)cc1	n	n	x	20µM	n	x
CCCOc1c(Br)cc(C(=O)N2CCN(c3ncccn3)CC2)cc1OC	x	x	x	x	n	x
O=C(CSc1nnnn1Cc1ccccc1)Nc1ccc(CN2CCOCC2)cc1	x	x	x	x	n	x
COc1ccc(-c2ccnc(SCC(=O)Nc3ccccn3)n2)cc1	n	n	n	35µM	n	n
CC(=O)CSc1nc(-c2ccccc2)c(-c2ccccc2)o1	n	n	n	28.2µM	n	n
c1ccc(N2CC3COc4ccccc4C3=N2)cc1 (stereo not given)	n	n	x	25µM	n	n
COc1ccc(C(=O)NC(CC(=O)O)c2ccc(C(C)(C)C)cc2)cc1 (stereo not given)	x	x	x	x	n	x
C=CCNc1ncnc2c1[nH]c1ccc(C)cc12	n	n	n	16µM	n	n
SMILES	RGS4 inh	mIDH1 inhibitor	Mito fusion act	ClpP mod	LDHA inh	S-ASM inh
O=C(Nc1ccccc1)N(CCCN1CCOCC1)Cc1cc2cc3c(cc2[nH]c1=O)OCCO3	n	n	n	31.6µM	n	n
Cc1cc(C)cc(Nc2ccc(C(=O)O)cc2N)c1	u	n	n	28µM	n	n
CC(C)(C)CC(C)(C)Nc1c(-c2ccc(O)cc2)nc2cnccn12	n	n	x	22µM	n	n
COc1ccc(CN2CCN(C(=O)c3cc4c(s3)CCC4)CC2)cc1	x	x	x	x	n	x
CC(C)Cc1nc(N2CCN(C(=O)c3ccccc3)CC2)c(C#N)c2c1CCC2	n	n	n	32µM	n	n
Cc1ccc(OCC(=O)Nc2ccc(O)c(C(=O)O)c2)cc1C	n	n	n	22.4µM	n	n
Cc1ccc(NC(=O)c2cnc(N3CCCCC3)c3ccccc23)cc1Cl	n	n	x	32µM	n	x
O/N=C/c1cccc(Cl)c1Cl	x	x	x	x	n	x
COc1cc(C2Nc3ccccc3C(=O)N2c2ccccc2)c(Br)cc1OCC(=O)O (stereo not given)	n	n	n	32µM	n	n
C[C@H](NC(=O)NCCc1ccccc1F)C(=O)O	x	x	x	x	n	x
Cn1c(NCCCO)nc2c(c1=O)C1(CCCCC1)Cc1ccccc1-2	n	n	n	28µM	n	n
O=C(COc1ccccc1)NC(NC(=S)Nc1ccccc1C(=O)O)C(Cl)(Cl)Cl (stereo not given)	u	n	n	35µM	n	n
CC(C)c1ccc2oc(=O)cc(CN3CCN(c4ccccc4F)CC3)c2c1	x	x	x	x	n	x
CC(C)n1ncc2c(C(=O)Nc3cccc(C#N)c3)cc(C3CC3)nc21	n	n	16µM	n	n	n
CC(=O)Nc1ccc(Nc2ncnc3c2c(-c2ccccc2)cn3-c2ccccc2)cc1	n	n	x	n	n	x
CCCN1C(=O)c2[nH]nc(-c3ccccc3O)c2C1c1ccc(OC)c(OC)c1 (stereo not given)	x	x	x	x	n	x
O=C(O)c1cccc(OCC2CCCO2)c1 (stereo not given)	x	x	x	x	n	x
FC(F)(F)c1cc(-c2ccc3c(c2)OCO3)nc(NCc2ccco2)n1	n	n	n	25.1µM	n	n
O=C1C(C=NCCN2CCOCC2)=C(O)c2ccccc21	n	n	n	28.2µM	n	n
O=C(/C=C/C(=O)OCCc1ccccc1)OCCc1ccccc1	x	x	x	x	n	x
COc1ccc(C(=O)NCc2ccccc2)cc1	x	x	x	x	n	x
O=C(Nc1ccccc1)c1cccnc1NCc1ccccc1	x	x	x	x	n	x
CCC(=O)N(Cc1ccc(C)cc1)Cc1cc2cc3c(cc2[nH]c1=O)OCO3	n	n	n	31.6µM	n	n
O=C(Nc1nc(-c2ccc(Cl)s2)cs1)C1CC1	x	x	x	x	-34	x
CCOc1nc2ccccc2nc1C(=O)Nc1cc(OC)c(OC)c(OC)c1	x	x	x	x	n	x
SMILES	RGS4 inh	mIDH1 inhibitor	Mito fusion act	ClpP mod	LDHA inh	S-ASM inh
COc1ccccc1N1CCN(C2CCN(S(=O)(=O)c3ccc(NC(C)=O)cc3)CC2)CC1	n	n	n	x	n	n
CN(C)C1(CNC(=S)NCc2ccc(F)cc2)CCCCC1	x	x	x	x	n	x
CCC(=O)Nc1c(C(=O)N2CCN(c3ccccc3F)CC2)oc2ccccc12	x	x	x	x	n	x
N#Cc1c2c(c(Nc3ccccc3)n3c1nc1ccccc13)CCC2	u	n	n	n	n	n
O=C(OCC(=O)N1CCCC1=O)c1cc(-c2cccs2)nc2ccccc12	x	x	x	x	n	x
CC(C)c1nc2sc3c(=O)[nH]c(=S)[nH]c3c2c2c1CCCC2	n	u	n	x	n	n
